DPM-DC inhibit: inhibitors of Streptococcus pneumoniae diphosphomevalonate decarboxylase; purified DPM-DC, PK/LDH coupled NADH fluorescence; calls only at 10 µM; 0.49% of 65,000 active; AID 556;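 active = the 320 compounds with the highest percent inhibition in the single-dose primary screen, excluding strongly autofluorescent ones, cut at about 32% in these data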;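 also: kinetic rate of NADH fluorescence loss reporting ADP formed by the decarboxylase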
NADH enzymes: blocks coupling enzymes of NAD/NADH assays. coupled PK/LDH NADH assays, four targets. IC50, µM (highest dose often 10 µM). 0.02% of 65,000 active;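 active = single-dose screening hits from any of four coupled enzyme assays that gave an IC50 when retested across doses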;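 also: the DPM-DC format reads NADH fluorescence rather than 340 nm absorbance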
Fluor 339 460: intrinsic fluorescence of library compounds, ex339/em460 – biochemical, MLSMR library, data from DPM-DC assay, artefact control, profiling panel; compound autofluorescence, ex339/em460 nm, NADH buffer; active compounds read high; 1 = no-compound wells, NADH background; fluorescence fold increase at 10 µM; 5.5% of 65,000 active; AID 709;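 active = at 10 µM, mean starting fluorescence two-fold or more over control wells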;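 also: signal is the first read of a kinetic run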
MK inhibit: blocks S. pneumoniae mevalonate kinase | purified MK, PK/LDH-coupled NADH absorbance 340 nm | inhibition, % at 10 µM | 0.48% of 65,000 active;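 active = ranked among the strongest by inhibition in the single 10 µM screen, a fixed top-ranked set picked for dose follow-up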
Spn PMK inh: S. pneumoniae PMK inhibition; purified PMK, PK/LDH-coupled NADH absorbance 340 nm; inhibition, % at 10 µM; 0.49% of 65,000 active;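 active = top-ranked compounds by inhibition in the single 10 µM screen, taking a fixed number of the strongest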
Abs 340nm: absorbance at 340 nm | compound absorbance at 340 nm, fold over control | 65,000 tested, under 10 active | AID 708 | fold change at 10 µM;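 active = at 10 µM dose, initial 340 nm absorbance at least 2 fold that of control wells; inactive = change under 2 fold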;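 also: initial absorbance extrapolated from kinetic A340 decline of NADH oxidation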
Hits are given with their value; 0 = inactive; - = no result shown; + = active, no number. The list is not random: actives were taken first. Their share in the collection is about 6.5%.

SMILES	DPM-DC inhibit	NADH enzymes	Fluor 339 460	MK inhibit	Spn PMK inh	Abs 340nm
CC1C(=NO)C(C)C(c2ccc(N(C)C)cc2)NC1c1ccc(N(C)C)cc1 (stereo not given)	0	0	0	0	0	0
Cc1nn(-c2ccccc2)c(C)c1C(=O)OCC(=O)c1c(N)n(CC(C)C)c(=O)n(C)c1=O	0	0	0	0	0	0
OCCCc1nc2n(n1)C(c1ccccc1Cl)C=C(c1cccs1)N2 (stereo not given)	-	0	3.8	0	0	0
CC1=C(C(=O)OC(C)C)C(c2cccs2)C2=C(CCCC2=O)N1 (stereo not given)	0	0	0	0	0	0
N#Cc1cc2cc3c(cc2nc1N1CCOCC1)OCO3	-	0	3.8	0	0	0
COc1cc(OC)c2c(C)c(Cl)c(=O)oc2c1	-	0	3.66	0	0	0
COc1cc2c(cc1OC)-c1cc(Nc3ccc4c(c3)OCCO4)nc(=O)n1CC2	0	0	0	0	0	0
CCOC(=O)c1sc2nc(-c3ccco3)c3c(c2c1N)CC(C)(C)OC3	0	0	0	0	0	0
COc1ccccc1/C=C/CN1CC(C)OC(C)C1 (stereo not given)	0	0	0	48	0	0
CCCc1nn(C)c2c1C(c1ccncc1)C(C#N)=C(N)O2 (stereo not given)	0	0	0	0	-	0
CCOC(=O)N1CCC2(CC1)CC(=O)c1c(ccc3oc(C(=O)O)c(C)c13)O2	-	0	3.4	0	0	0
Cc1cccc(OCC(O)Cn2c(-n3nc(C)cc3C)nc3c2c(=O)[nH]c(=O)n3C)c1 (stereo not given)	+	0	2.9	0	0	0
CCCCn1c(-c2ccccc2)nc2c(=O)n(C)c(=O)[nH]c21	-	0	3.7	0	0	0
CCn1cc(C(=O)O)c(=O)c2cc(F)c(N3CCNCC3)cc21	-	0	2.5	0	0	0
Cc1cc(C)n(Cc2cc(C)c(Cn3nc(C)cc3C)cc2C)n1	0	0	0	0	0	0
C=CCn1c(NC(=O)c2ccccc2Cl)c(C#N)c2nc3ccccc3nc21	-	0	3.8	0	0	0
Cc1ccc2nc(-c3cccc(-c4nc5ccc(C)cc5o4)n3)oc2c1	0	0	2.1	0	0	0
COc1ccc2oc(=O)cc(C)c2c1	0	0	2.6	0	0	0
CCN(CC)c1ccc(C2C(C(=O)OCCOC)=C(C)NC3=C2C(=O)CCC3)cc1 (stereo not given)	0	0	0	0	0	0
CCOC(=O)c1nn(-c2ccc3c(c2)OCO3)cc1O	-	0	2.1	0	0	0
COc1ccccc1-c1nnc(NC(=O)OCC(C)C)s1	0	0	0	0	0	0
O=C1CC(NCc2ccncc2)C(=O)N1c1ccc(Cl)cc1 (stereo not given)	0	0	0	0	0	0
CCC1(CC)Nc2ccccc2C(=O)N1c1ccc(NC(C)=O)cc1	-	0	3.7	0	0	0
COc1ccc(-c2nc(C#N)c(N3CCN(c4cccc(Cl)c4)CC3)o2)cc1OC	0	0	2.1	0	0	0
Cc1cc(NC(=O)c2cc(S(=O)(=O)N3CCCCC3)ccc2C)n(-c2ccccn2)n1	0	0	0	0	0	0
SMILES	DPM-DC inhibit	NADH enzymes	Fluor 339 460	MK inhibit	Spn PMK inh	Abs 340nm
CCc1ccc2[nH]c(=O)c(CN(CCN(C)C)C(=O)Nc3ccccc3)cc2c1	0	0	0	0	0	0
CCOc1ccc(C(C)=O)cc1COc1ccc(-n2cnnn2)cc1	0	0	0	0	0	0
CCc1nc(N2CCOCC2)c(C#N)c2c1COC(C)(C)C2	-	0	3.7	0	0	0
CCN(CC)S(=O)(=O)c1ccc(NC2c3ncccc3C(=O)N2Cc2ccccc2)cc1 (stereo not given)	0	0	0	50.0	0	0
O=c1oc2c(CN3CCCCCC3)c(O)ccc2cc1-c1nc2ccccc2[nH]1	-	0	4.7	0	0	0
CC12C(=O)N(CCC(=O)O)C(=O)C1C1C=CC2C1 (stereo not given)	0	0	0	0	0	0
COC(=O)c1[nH]c2cc(OC)ccc2c1NC(=O)CCN1CCN(Cc2ccc3c(c2)OCO3)CC1	0	0	0	0	0	0
COCCCNC(=O)CSC1=Nc2ccccc2C2=NC(CC(=O)NCc3ccccc3)C(=O)N12 (stereo not given)	0	0	3.4	0	0	0
CCOC(=O)C1CCCN(c2ncnc3c2cnn3-c2cccc(C)c2)C1 (stereo not given)	0	0	0	0	0	0
C=CCOC(=O)C1CC=CCC1C(=O)Oc1ccc(F)cc1F (stereo not given)	0	0	0	0	0	0
CCC(C)NC(=O)CSC1=Nc2ccccc2C2=NC(CC(=O)NCc3ccc(F)cc3)C(=O)N12 (stereo not given)	0	0	2.8	0	0	0
N#Cc1c(N)n(C2CCCCC2)c2nc3ccccc3nc12	-	0	3.9	0	0	0

High-throughput results: PubChem, SRMLSC
